# Laboratory results taken from PubChem BioAssay (Tox21).
# Unmarked numbers belong to inactive results. Records with an inconclusive call do not appear. Where a call stands in place of a potency, no number is given. Active and inactive are the calls of the source. Unless noted, calls come from the whole dose curve; as a rule, active = well fitted curve in the direction sought with a large enough effect in the repeat runs; inconclusive = weak or mixed curves; inactive = no such curve, though single readings can be large; an effect the other way counts as inactive or inconclusive.
# Experiments:
# [1] = qHTS assay to identify small molecule agonists of the sonic hedgehog signaling (Shh) pathway - cell viability counter screen (AID 1259366); note: nearly all actives have a fitted effect of over 50% in size
# In short: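 CellTiter-Fluor fluorescence read-out, 1 hr at 37C, added after 23hr compound exposure. Cells: 3T3 Gli1-Luc, an NIH/3T3 clone with stably integrated Gli1-Luc reporter, plated 4hr before compound.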
# [2] = qHTS assay to identify small molecule antagonists of the sonic hedgehog signaling (Shh) pathway - cell viability counter screen (AID 1259367); note: nearly all actives have a fitted effect of over 55% in size
# In short: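 CellTiter-Fluor signal in conditioned medium-stimulated 3T3 Gli1-Luc cells, 23 hr compound exposure, 37C.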
# [3] = qHTS assay to identify small molecule agonists of the sonic hedgehog signaling (Shh) pathway (AID 1259368; calls by dose curve;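 note: NIH/3T3-derived 3T3Gli1-Luc cells carrying a stable Gli1-driven firefly luciferase reporter; series mostly up to about 92 µM; nearly all actives have a fitted effect of over 15% in size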)
# In short: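 Read-out: firefly luciferase luminescence from a Gli1 response element reporter stably integrated in NIH/3T3-derived 3T3Gli1-Luc cells, measured 30 min at room temperature after reagent addition. Compound exposure lasted 24 hr at 37 C, 5% CO2.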
# [4] = biological target: Estrogen receptor beta (Homo sapiens) (UniProt Q92731); assay: qHTS assay to identify small molecule agonists of the estrogen receptor beta (ER-beta) signaling pathway (AID 1259377; active = well fitted activation curve with a large enough effect in the signal ratio in the repeat runs, not every such curve was filed as active; the % refers to the signal ratio)
# In short: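 Beta-lactamase reporter readout: fluorescence of LiveBLAzer B/G FRET substrate after 2 h at room temperature, following 16 h compound treatment of ER-beta-UAS-bla HEK293T cells at 37C in 2% charcoal-stripped FBS medium.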
# [5] = qHTS assay to identify small molecule agonists of the androgen receptor (AR) signaling pathway in the presence of an antagonist - cell viability counter screen (AID 1259379); note: nearly all actives have a fitted effect of over 25% in size; note: potency is the fitted concentration of half-maximal effect;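 for activity change, negative = cytotoxicity: MDA-kb2 human breast cancer cells carrying an MMTV luciferase reporter; series mostly up to about 92 µM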
# In short: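 Viability counter screen: CellTiter-Fluor fluorescence, measured in the same wells as the luciferase read-out. MDA-kb2 cells, 3,000/well, with nilutamide at 3.0uM final and compounds at 15 concentrations, 16 hr at 37C, 0% CO2.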
# [6] = qHTS assay to identify small molecule agonists of the estrogen receptor beta (ER-beta) signaling pathway - cell viability counter screen (AID 1259380); note: nearly all actives have a fitted effect of over 30% in size
# In short: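 Luminescence read-out (CellTiter-Glo, 30 min, room temp) taken in the same wells as the beta-lactamase reporter assay; ER-beta-UAS-bla HEK293T cells exposed to DMSO-dissolved compounds for 16 hr at 37C in 2% charcoal-stripped FBS medium.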
# [7] = qHTS assay to identify small molecule antagonists of the estrogen receptor beta (ER-beta) signaling pathway - cell viability counter screen (AID 1259382);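 note: HEK293T cells carrying ER-beta-UAS-bla reporter stimulated with estradiol; series mostly up to about 92 µM; nearly all actives have a fitted effect of over 55% in size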
# In short: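 Luminescent ATP read-out (CellTiter-Glo, 30 min, RT) taken in the same wells as the bla reporter assay. HEK293T ER-beta-UAS-bla cells in 2% charcoal-stripped FBS were exposed to compounds with 1nM E2 for 16 hr at 37C.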
# [8] = qHTS assay to identify small molecule antagonists of the sonic hedgehog signaling (Shh) pathway (AID 1259369; calls by dose curve; note: nearly all actives have a fitted effect of over 45% in size)
# In short: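 Luminescence readout: firefly Luc under Gli1 response element in 3T3Gli1-Luc cells (NIH/3T3 clone). Antagonist mode, stimulation by conditioned medium; compound exposure 24hr at 37 C, 5% CO2.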
# [9] = biological target: Androgen receptor (Homo sapiens) (UniProt P10275); assay: qHTS assay to identify small molecule agonists of the androgen receptor (AR) signaling pathway in the presence of an antagonist (AID 1259381; calls by dose curve; note: nearly all actives have a fitted effect of over 15% in size)
# In short: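 Luciferase read-out (ONE-Glo, 30min room temperature) in MDA-kb2 MMTV-reporter cells; agonist mode run in presence of AR antagonist nilutamide, 3.0uM final. Compounds tested as 15-point series, 16hr exposure at 37C, 0% CO2.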
# [10] = biological target: Estrogen receptor beta (Homo sapiens) (UniProt Q92731); assay: qHTS assay to identify small molecule antagonists of the estrogen receptor beta (ER-beta) signaling pathway (AID 1259378; active = well fitted inhibition curve with a large enough effect in the signal ratio in the repeat runs, not every such curve was filed as active; the % refers to the signal ratio)
# In short: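 Antagonist mode: compounds added to beta-lactamase reporter HEK293T ER-beta-UAS cells stimulated with E2 (1nM final), 16 hr at 37C. LiveBLAzer B/G FRET substrate, 2 hours room temperature, fluorescence read-out.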
# Estrogen receptor beta (Homo sapiens), sequence (Q92731 whole entry, looked up): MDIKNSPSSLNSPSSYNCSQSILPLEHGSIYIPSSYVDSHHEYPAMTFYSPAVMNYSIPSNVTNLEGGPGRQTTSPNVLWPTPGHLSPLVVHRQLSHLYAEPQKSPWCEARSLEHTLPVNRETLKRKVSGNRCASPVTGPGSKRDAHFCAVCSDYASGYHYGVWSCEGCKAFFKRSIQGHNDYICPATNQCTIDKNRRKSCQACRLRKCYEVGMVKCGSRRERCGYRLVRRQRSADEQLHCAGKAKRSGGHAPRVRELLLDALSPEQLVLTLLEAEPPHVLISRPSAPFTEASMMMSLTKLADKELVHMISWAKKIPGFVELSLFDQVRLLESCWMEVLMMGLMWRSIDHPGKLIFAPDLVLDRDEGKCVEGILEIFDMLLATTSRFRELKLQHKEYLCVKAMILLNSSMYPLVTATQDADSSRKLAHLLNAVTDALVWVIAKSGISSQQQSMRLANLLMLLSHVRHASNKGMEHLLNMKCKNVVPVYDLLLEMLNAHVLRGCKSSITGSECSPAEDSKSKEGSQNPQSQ
# Androgen receptor (Homo sapiens), sequence (P10275 whole entry, looked up): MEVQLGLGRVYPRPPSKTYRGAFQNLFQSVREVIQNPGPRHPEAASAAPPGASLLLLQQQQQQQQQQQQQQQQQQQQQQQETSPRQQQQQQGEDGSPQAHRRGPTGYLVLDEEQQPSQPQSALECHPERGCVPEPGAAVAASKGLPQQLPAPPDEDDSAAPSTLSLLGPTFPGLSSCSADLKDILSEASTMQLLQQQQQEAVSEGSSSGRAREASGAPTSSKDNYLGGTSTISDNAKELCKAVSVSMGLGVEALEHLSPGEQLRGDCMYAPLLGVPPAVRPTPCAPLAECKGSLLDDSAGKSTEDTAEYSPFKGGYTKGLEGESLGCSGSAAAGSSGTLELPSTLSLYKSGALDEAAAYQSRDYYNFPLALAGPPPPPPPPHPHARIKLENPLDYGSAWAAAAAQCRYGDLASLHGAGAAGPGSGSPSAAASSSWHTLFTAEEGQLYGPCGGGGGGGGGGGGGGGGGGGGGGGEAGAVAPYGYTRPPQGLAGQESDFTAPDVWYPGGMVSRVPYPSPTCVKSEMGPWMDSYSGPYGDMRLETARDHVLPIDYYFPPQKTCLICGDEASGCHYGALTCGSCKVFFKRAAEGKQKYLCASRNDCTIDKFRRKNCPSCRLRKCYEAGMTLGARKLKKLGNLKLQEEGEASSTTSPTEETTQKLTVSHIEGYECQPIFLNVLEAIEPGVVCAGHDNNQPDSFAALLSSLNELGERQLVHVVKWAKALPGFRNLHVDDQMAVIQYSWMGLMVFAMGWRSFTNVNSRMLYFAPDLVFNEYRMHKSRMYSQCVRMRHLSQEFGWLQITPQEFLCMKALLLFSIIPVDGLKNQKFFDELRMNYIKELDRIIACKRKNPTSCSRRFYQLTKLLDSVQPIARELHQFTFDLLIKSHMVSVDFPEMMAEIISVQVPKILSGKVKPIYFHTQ
compound,measurement,setting,value
CC(=O)c1ccc2c(c1)CCCC2,Potency,[1],inactive
same,Potency,[2],inactive
same,outcome,[3],inactive
same,Potency,[4],inactive
same,Potency,[5],inactive
same,outcome,[6],inactive
same,outcome,[7],inactive
O=C(/C=C/c1ccccc1)NCCO,Potency,[1],inactive
same,Potency,[2],inactive
same,outcome,[3],inactive
same,Potency,[5],inactive
same,outcome,[7],inactive
C=CC(C)(O)CC/C=C(\C)CC (stereo not given),Potency,[1],inactive
same,Potency,[2],inactive
same,outcome,[3],inactive
same,Potency,[5],inactive
same,outcome,[6],inactive
same,outcome,[7],inactive
CN[C@@H]1[C@@H](O)[C@@H](O[C@@H]2[C@H](O)[C@H](O[C@H]3OC(CN)=CC[C@H]3N)[C@@H](N)C[C@H]2N)OCC1(C)O (stereo not given in full),Potency,[1],inactive
same,Potency,[2],inactive
same,outcome,[3],inactive
same,Potency,[5],inactive
same,outcome,[7],inactive
O=C(O)c1c(Cl)ccc(Cl)c1Cl,Potency,[1],inactive
same,Potency,[2],inactive
same,outcome,[3],inactive
same,Potency,[5],inactive
same,outcome,[6],inactive
same,outcome,[7],inactive
CCC(C)(CCC(C)C)C(=O)[O-].CCC(C)(CCC(C)C)C(=O)[O-].[Zn+2] (stereo not given),Potency,[2],inactive
same,outcome,[3],inactive
same,Potency,[8],inactive
same,Potency,[5],inactive
same,outcome,[6],inactive
same,outcome,[7],inactive
CCN(CC)C(=O)C1CN2CCc3cc(OC)c(OC)cc3C2CC1OC(C)=O (stereo not given),Potency,[1],inactive
same,Potency,[2],inactive
same,outcome,[3],inactive
same,Potency,[5],inactive
same,outcome,[6],inactive
same,outcome,[9],inactive
same,outcome,[7],inactive
Oc1ccccc1Cc1ccccc1O,Potency,[1],inactive
same,Potency,[2],inactive
same,outcome,[3],inactive
same,Potency,[5],inactive
CC1=NN(c2ccc(S(=O)(=O)O)cc2)C(=O)C1N=Nc1ccccc1 (stereo not given),outcome,[3],inactive
same,Potency,[8],inactive
same,Potency,[5],30.6 µM (active)
same,outcome,[6],inactive
same,outcome,[7],inactive
CO/N=C(/C(=O)N[C@@H]1C(=O)N2C(C(=O)O)=C(Cn3nnc(C)n3)CS[C@H]12)c1csc(N)n1,Potency,[2],inactive
same,outcome,[3],inactive
same,Potency,[8],inactive
same,Potency,[4],inactive
same,outcome,[10],inactive
same,Potency,[5],inactive
same,outcome,[6],inactive
same,outcome,[7],inactive
O=C(c1ccc2c(c1)C(=O)OC2=O)c1ccc2c(c1)C(=O)OC2=O,Potency,[1],inactive
same,Potency,[2],inactive
same,outcome,[3],inactive
same,outcome,[10],inactive
same,Potency,[5],inactive
same,outcome,[6],inactive
same,outcome,[7],inactive
CCNC(=O)/C=C/c1cccc(Br)c1,Potency,[1],inactive
same,Potency,[2],inactive
same,outcome,[3],inactive
same,outcome,[10],inactive
same,Potency,[5],inactive
same,outcome,[6],inactive
same,outcome,[9],inactive
same,outcome,[7],inactive
CCC(C)(C)C1CCC(=O)CC1,Potency,[1],inactive
same,Potency,[2],inactive
same,outcome,[3],inactive
same,Potency,[5],inactive
same,outcome,[6],inactive
same,outcome,[9],inactive
same,outcome,[7],inactive
CCC(O)C(C)(C)C (stereo not given),Potency,[1],inactive
same,Potency,[2],inactive
same,outcome,[3],inactive
same,Potency,[5],inactive
same,outcome,[6],inactive
same,outcome,[7],inactive
Cc1ccccc1C,Potency,[1],inactive
same,Potency,[2],inactive
same,outcome,[3],inactive
same,Potency,[5],inactive
same,outcome,[6],inactive
same,outcome,[7],inactive
Cc1cccc(NC(=S)N(C)C)c1,Potency,[1],inactive
same,Potency,[2],inactive
same,Potency,[8],inactive
same,Potency,[5],inactive
same,outcome,[6],inactive
Cc1nc2n(c(=O)c1CCN1CCC(C(=O)c3ccc(F)cc3)CC1)CCS2,Potency,[1],inactive
same,Potency,[2],inactive
same,outcome,[3],inactive
same,Potency,[5],inactive
same,outcome,[6],inactive
same,outcome,[9],inactive
CC(=O)c1ccc(OCC(=O)N2CCCCC2)cc1,Potency,[1],inactive
same,Potency,[2],inactive
same,outcome,[3],inactive
same,Potency,[5],inactive
same,outcome,[6],inactive
same,outcome,[7],inactive
CC(=O)Nc1ncc([N+](=O)[O-])s1,Potency,[1],inactive
same,Potency,[2],inactive
same,outcome,[3],inactive
same,Potency,[5],inactive
same,outcome,[7],inactive
c1ccccc1,Potency,[1],inactive
same,Potency,[2],inactive
same,outcome,[3],inactive
same,Potency,[5],inactive
same,outcome,[6],inactive
same,outcome,[7],inactive
C=C(C)C(=O)OCCCCCCOC(=O)C(=C)C,Potency,[1],inactive
same,Potency,[2],inactive
same,outcome,[3],inactive
same,Potency,[5],inactive
same,outcome,[6],inactive
CCCCCCCCCCCCCCCC(=O)NCCO,Potency,[1],inactive
same,Potency,[2],inactive
same,outcome,[3],inactive
same,Potency,[5],inactive
same,outcome,[7],inactive
CC(C)C(=O)c1ccccc1,Potency,[1],inactive
same,Potency,[2],inactive
same,outcome,[3],inactive
same,outcome,[10],inactive
same,Potency,[5],inactive
same,outcome,[6],inactive
same,outcome,[7],inactive
O=C(O)Cc1cccc(-c2cc(CCCCCCc3ccc(O[C@H]4O[C@H](CO)[C@@H](O)[C@H](O)[C@@H]4O)c(-c4cccc(CC(=O)O)c4)c3)ccc2O[C@H]2O[C@H](CO)[C@@H](O)[C@H](O)[C@@H]2O)c1,"viability change, negative = cytotoxic",[1],1.74% [at 0.349 µM]
same,"viability change, negative = cytotoxic",[2],3.56% [at 0.349 µM]
same,activity change,[3],-0.0491% [at 0.349 µM]
same,"activity change, negative = cytotoxicity",[5],1.29% [at 0.35 µM]
same,"activity change, negative = cytotoxicity",[6],7.37% [at 0.349 µM]
same,"activity change, negative = cytotoxicity",[7],7.67% [at 0.349 µM]
CC(C)COC(=O)COc1ccc(Cl)cc1Cl,Potency,[1],inactive
same,Potency,[2],inactive
same,outcome,[3],inactive
same,outcome,[10],inactive
same,Potency,[5],inactive
same,outcome,[6],inactive
same,outcome,[9],inactive
same,outcome,[7],inactive
Cc1cc(C)cc([N+](=O)[O-])c1,Potency,[1],inactive
same,Potency,[2],inactive
same,outcome,[3],inactive
same,Potency,[5],inactive
same,outcome,[6],inactive
same,outcome,[7],inactive
CCCCC(CC)C(=O)OC(C)C (stereo not given),Potency,[1],inactive
same,Potency,[2],inactive
same,outcome,[3],inactive
same,Potency,[5],inactive
same,outcome,[6],inactive
same,outcome,[7],inactive
Cc1cccc(Nc2ccncc2S(=O)(=O)NC(=O)NC(C)C)c1,Potency,[1],inactive
same,Potency,[2],inactive
same,outcome,[3],inactive
same,Potency,[5],inactive
same,outcome,[6],inactive
same,outcome,[7],inactive
Cc1oc(=O)oc1CN1CCN(c2cc3c(cc2F)c(=O)c(C(=O)O)c2n3C(C)S2)CC1 (stereo not given),Potency,[1],inactive
same,Potency,[2],inactive
same,outcome,[3],inactive
same,Potency,[5],inactive
same,outcome,[7],inactive
CC(=O)OCCCc1ccccc1,Potency,[1],inactive
same,Potency,[2],inactive
same,outcome,[3],inactive
same,Potency,[5],inactive
same,outcome,[6],inactive
same,outcome,[7],inactive
C[Si]1(C)N[Si](C)(C)N[Si](C)(C)N1,Potency,[1],inactive
same,Potency,[2],inactive
same,outcome,[3],inactive
same,Potency,[5],inactive
same,outcome,[6],inactive
CC(C)(CO)[C@@H](O)C(=O)NCCCO,Potency,[1],inactive
same,Potency,[2],inactive
same,outcome,[3],inactive
same,outcome,[10],inactive
same,Potency,[5],inactive
same,outcome,[6],inactive
Cc1ncc([N+](=O)[O-])n1CC(O)CCl (stereo not given),Potency,[1],inactive
same,Potency,[2],inactive
same,outcome,[3],inactive
same,Potency,[5],inactive
same,outcome,[6],inactive
same,outcome,[9],inactive
same,outcome,[7],inactive
CC(C)(c1ccc(Oc2ccc3c(c2)C(=O)OC3=O)cc1)c1ccc(Oc2ccc3c(c2)C(=O)OC3=O)cc1,Potency,[1],inactive
same,Potency,[2],inactive
same,outcome,[3],inactive
same,Potency,[4],inactive
same,Potency,[5],inactive
same,outcome,[6],inactive
same,outcome,[7],inactive
CCC(C)N (stereo not given),Potency,[1],inactive
same,Potency,[2],inactive
same,outcome,[3],inactive
same,Potency,[4],inactive
same,Potency,[5],inactive
same,outcome,[7],inactive
Cc1cc(O)c2c(c1)C(=O)c1cccc(O)c1C2=O,Potency,[1],inactive
same,outcome,[3],inactive
same,Potency,[4],inactive
same,outcome,[10],inactive
same,Potency,[5],inactive
same,outcome,[6],inactive
same,outcome,[7],inactive
CC(=O)OC(C)(C)Cc1ccccc1,Potency,[1],inactive
same,Potency,[2],inactive
same,outcome,[3],inactive
same,Potency,[5],inactive
same,outcome,[6],inactive
same,outcome,[7],inactive
